# About 410 targets per protein were measured; listed, in parts, are those with the strongest signals and a random draw of the rest.
# B1: EUL D1A second (Oryza sativa) (protein)
# chain: GAATACTIGGVPVHTVRVFSAAGEDYCLTVRNGTACLAPKNPRDDYQHWIKDMRHSNKIRDEEGYPAFALVNKVTGEAIKHSTGQGHPVKLVPYNPEYQDESVLWTESKDVGKGFRCIRMVNNIYLNFDAFHGDKDHGGIHDGTEIVLWKWCEGDNQRWKILPWILEQKLISEEDLNSAVDHHHHHH
# How the values were obtained:
# Assay in all cases: glycan array binding signal (z-score within array); higher = stronger binding
# Conditions in all cases: glycan notation: IUPAC condensed, linker removed
# [1] = target: Fuc(a1-2)Gal(b1-3)GlcNAc(b1-3)Gal(b1-4)Glc
# How it was run: (§1)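 Glycan array data came from 3228 arrays in the Consortium for Functional Glycomics database, and only arrays with an available protein sequence were kept. Glycan names were put into IUPAC-condensed notation, and columns mapping to the same glycan were averaged. The binding signal is a within-array Z-score, averaged across arrays of one protein sequence run at different concentrations or buffers and across linkers. A negative Z-score can be read as non-binding.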
# [2] = target: Fuc(a1-2)Gal(b1-3)GlcNAc(b1-3)GalNAc
# How it was run: as §1
# [3] = target: Fuc(a1-2)Gal(b1-3)[Fuc(a1-4)]GlcNAc(b1-2)Man(a1-3)[Fuc(a1-2)Gal(b1-3)[Fuc(a1-4)]GlcNAc(b1-2)Man(a1-6)]Man(b1-4)GlcNAc(b1-4)[Fuc(a1-6)]GlcNAc(b1-4)[Fuc(a1-6)]GlcNAc
# How it was run: as §1
# [4] = target: Fuc(a1-2)Gal(b1-3)[Fuc(a1-4)]GlcNAc(b1-3)[Gal(b1-4)GlcNAc(b1-6)]Gal(b1-4)Glc
# How it was run: as §1
# [5] = target: Fuc(a1-2)Gal3S(b1-4)GlcNAc
# How it was run: as §1
# [6] = target: Fuc(a1-2)Gal6S(b1-3)GlcNAc6S
# How it was run: as §1
# [7] = target: Fuc(a1-2)[GalNAc(a1-3)]Gal
# How it was run: as §1
# [8] = target: Fuc(a1-2)[GalNAc(a1-3)]Gal(b1-4)GlcNAc
# How it was run: as §1
# [9] = target: Fuc(a1-2)[GalNAc(a1-3)]Gal(b1-4)GlcNAc(b1-3)Gal(b1-4)GlcNAc
# How it was run: as §1
# [10] = target: Fuc(a1-2)[GalNAc(a1-4)]Gal(b1-4)GlcNAc
# How it was run: as §1
# [11] = target: Fuc(a1-2)[GalNAc(b1-3)]Gal
# How it was run: as §1
# [12] = target: Fuc(a1-3)[Gal(b1-4)]GlcNAc(b1-2)Man
# How it was run: as §1
# [13] = target: Fuc(a1-3)[Gal(b1-4)]GlcNAc(b1-3)Gal(b1-4)[Fuc(a1-3)]GlcNAc
# How it was run: as §1
# [14] = target: Fuc(a1-3)[Gal(b1-4)]GlcNAc(b1-3)GalNAc
# How it was run: as §1
# [15] = target: Fuc(a1-3)[Gal(b1-4)]GlcNAc6S
# How it was run: as §1
# Gal(a1-3)GalNAc = target: Gal(a1-3)GalNAc
# How it was run: as §1
# Gal(a1-4)GlcNAc = target: Gal(a1-4)GlcNAc
# How it was run: as §1
# Gal(b1-3)Gal = target: Gal(b1-3)Gal
# How it was run: as §1
# [16] = target: Gal(b1-3)GalNAc(b1-3)Gal(a1-4)Gal(b1-4)Glc
# How it was run: as §1
# [17] = target: Gal(b1-3)GlcNAc(b1-3)Gal(b1-4)GlcNAc(b1-2)[Gal(b1-3)GlcNAc(b1-3)Gal(b1-4)GlcNAc(b1-6)]Man(a1-6)[Gal(b1-3)GlcNAc(b1-3)Gal(b1-4)GlcNAc(b1-2)Man(a1-3)]Man(b1-4)GlcNAc(b1-4)[Fuc(a1-6)]GlcNAc
# How it was run: as §1
# [18] = target: Gal(b1-3)GlcNAc(b1-3)Gal(b1-4)GlcNAc(b1-3)Gal(b1-4)GlcNAc(b1-2)[Gal(b1-3)GlcNAc(b1-3)Gal(b1-4)GlcNAc(b1-3)Gal(b1-4)GlcNAc(b1-6)]Man(a1-6)[Gal(b1-3)GlcNAc(b1-3)Gal(b1-4)GlcNAc(b1-3)Gal(b1-4)GlcNAc(b1-2)Man(a1-3)]Man(b1-4)GlcNAc(b1-4)[Fuc(a1-6)]GlcNAc
# How it was run: as §1
# Gal(b1-4)Gal = target: Gal(b1-4)Gal
# How it was run: as §1
# Gal(b1-4)GlcNAc(b1-2)Man = target: Gal(b1-4)GlcNAc(b1-2)Man
# How it was run: as §1
# [19] = target: Gal(b1-4)GlcNAc(b1-2)Man(a1-3)[Man(a1-6)]Man(b1-4)GlcNAc(b1-4)GlcNAc
# How it was run: as §1
# [20] = target: Gal(b1-4)GlcNAc(b1-2)[Gal(b1-4)GlcNAc(b1-4)]Man(a1-3)[GlcNAc(b1-4)][Gal(b1-4)GlcNAc(b1-2)[Gal(b1-4)GlcNAc(b1-6)]Man(a1-6)]Man(b1-4)GlcNAc(b1-4)GlcNAc
# How it was run: as §1
# [21] = target: Gal(b1-4)GlcNAc(b1-2)[Gal(b1-4)GlcNAc(b1-6)]Man(a1-6)[GlcNAc(b1-4)][Gal(b1-4)GlcNAc(b1-2)Man(a1-3)]Man(b1-4)GlcNAc(b1-4)GlcNAc
# How it was run: as §1
# [22] = target: Gal(b1-4)GlcNAc(b1-3)Gal(b1-3)GlcNAc
# How it was run: as §1
# [23] = target: Gal(b1-4)GlcNAc(b1-3)Gal(b1-4)Glc
# How it was run: as §1
# [24] = target: Gal(b1-4)GlcNAc(b1-3)Gal(b1-4)GlcNAc
# How it was run: as §1
# [25] = target: Gal(b1-4)GlcNAc(b1-3)Gal(b1-4)GlcNAc(b1-2)[Gal(b1-4)GlcNAc(b1-3)Gal(b1-4)GlcNAc(b1-6)]Man(a1-6)[Gal(b1-4)GlcNAc(b1-3)Gal(b1-4)GlcNAc(b1-2)Man(a1-3)]Man(b1-4)GlcNAc(b1-4)[Fuc(a1-6)]GlcNAc
# How it was run: as §1
# [26] = target: Gal(b1-4)GlcNAc(b1-3)Gal(b1-4)GlcNAc(b1-3)Gal(b1-4)GlcNAc(b1-3)Gal(b1-4)GlcNAc(b1-3)Gal(b1-4)GlcNAc(b1-3)Gal(b1-4)GlcNAc(b1-2)Man(a1-3)[Gal(b1-4)GlcNAc(b1-3)Gal(b1-4)GlcNAc(b1-3)Gal(b1-4)GlcNAc(b1-3)Gal(b1-4)GlcNAc(b1-3)Gal(b1-4)GlcNAc(b1-3)Gal(b1-4)GlcNAc(b1-2)Man(a1-6)]Man(b1-4)GlcNAc(b1-4)GlcNAc
# How it was run: as §1
# [27] = target: Gal(b1-4)GlcNAc(b1-6)Gal(b1-4)GlcNAc
# How it was run: as §1
# [28] = target: Gal(b1-4)GlcNAc(b1-6)[Gal(b1-4)GlcNAc(b1-3)]GalNAc
# How it was run: as §1
binder,measurement,setting,value
B1,glycan array binding signal (z-score),[1],-1.01
same,glycan array binding signal (z-score),[2],-0.565
same,glycan array binding signal (z-score),[3],0.045
same,glycan array binding signal (z-score),[4],1.09
same,glycan array binding signal (z-score),[5],0.228
same,glycan array binding signal (z-score),[6],1.43
same,glycan array binding signal (z-score),[7],-0.789
same,glycan array binding signal (z-score),[8],-1.07
same,glycan array binding signal (z-score),[9],-0.086
same,glycan array binding signal (z-score),[10],0.772
same,glycan array binding signal (z-score),[11],-0.072
same,glycan array binding signal (z-score),[12],0.112
same,glycan array binding signal (z-score),[13],-0.106
same,glycan array binding signal (z-score),[14],0.566
same,glycan array binding signal (z-score),[15],-0.105
same,glycan array binding signal (z-score),Gal(a1-3)GalNAc,-1.42
same,glycan array binding signal (z-score),Gal(a1-4)GlcNAc,-1.01
same,glycan array binding signal (z-score),Gal(b1-3)Gal,-0.342
same,glycan array binding signal (z-score),[16],2.08
same,glycan array binding signal (z-score),[17],4.86
same,glycan array binding signal (z-score),[18],4.47
same,glycan array binding signal (z-score),Gal(b1-4)Gal,3.37
same,glycan array binding signal (z-score),Gal(b1-4)GlcNAc(b1-2)Man,1.59
same,glycan array binding signal (z-score),[19],-0.232
same,glycan array binding signal (z-score),[20],-0.986
same,glycan array binding signal (z-score),[21],-0.799
same,glycan array binding signal (z-score),[22],-0.245
same,glycan array binding signal (z-score),[23],-0.283
same,glycan array binding signal (z-score),[24],-0.532
same,glycan array binding signal (z-score),[25],3.31
same,glycan array binding signal (z-score),[26],0.069
same,glycan array binding signal (z-score),[27],-0.144
same,glycan array binding signal (z-score),[28],-0.385

# From the supplement of paper PMC8728848
